In ChEMBL document CHEMBL3988442, “University of Dundee, Small-Polar-MMV Screening Library” (2021) one finds Percent Effect data, which are given here for eleven compounds.

What all share (design): scale not given: direction of the effect not stated beside the values
For test [1], the target named is Protein translocase subunit SecA (Escherichia coli (strain K12)) (UniProt P10408). Put plainly: Assay to Identify E. coli SecA ATPase Inhibitors. The format is functional. The settings on record: 30 µM.
Test [2] has as its target T1, Ubiquitin-activating enzyme e1, putative (Leishmania donovani (strain BPK282A1)) (UniProt E9BSI1).
T1 sequence (whole entry): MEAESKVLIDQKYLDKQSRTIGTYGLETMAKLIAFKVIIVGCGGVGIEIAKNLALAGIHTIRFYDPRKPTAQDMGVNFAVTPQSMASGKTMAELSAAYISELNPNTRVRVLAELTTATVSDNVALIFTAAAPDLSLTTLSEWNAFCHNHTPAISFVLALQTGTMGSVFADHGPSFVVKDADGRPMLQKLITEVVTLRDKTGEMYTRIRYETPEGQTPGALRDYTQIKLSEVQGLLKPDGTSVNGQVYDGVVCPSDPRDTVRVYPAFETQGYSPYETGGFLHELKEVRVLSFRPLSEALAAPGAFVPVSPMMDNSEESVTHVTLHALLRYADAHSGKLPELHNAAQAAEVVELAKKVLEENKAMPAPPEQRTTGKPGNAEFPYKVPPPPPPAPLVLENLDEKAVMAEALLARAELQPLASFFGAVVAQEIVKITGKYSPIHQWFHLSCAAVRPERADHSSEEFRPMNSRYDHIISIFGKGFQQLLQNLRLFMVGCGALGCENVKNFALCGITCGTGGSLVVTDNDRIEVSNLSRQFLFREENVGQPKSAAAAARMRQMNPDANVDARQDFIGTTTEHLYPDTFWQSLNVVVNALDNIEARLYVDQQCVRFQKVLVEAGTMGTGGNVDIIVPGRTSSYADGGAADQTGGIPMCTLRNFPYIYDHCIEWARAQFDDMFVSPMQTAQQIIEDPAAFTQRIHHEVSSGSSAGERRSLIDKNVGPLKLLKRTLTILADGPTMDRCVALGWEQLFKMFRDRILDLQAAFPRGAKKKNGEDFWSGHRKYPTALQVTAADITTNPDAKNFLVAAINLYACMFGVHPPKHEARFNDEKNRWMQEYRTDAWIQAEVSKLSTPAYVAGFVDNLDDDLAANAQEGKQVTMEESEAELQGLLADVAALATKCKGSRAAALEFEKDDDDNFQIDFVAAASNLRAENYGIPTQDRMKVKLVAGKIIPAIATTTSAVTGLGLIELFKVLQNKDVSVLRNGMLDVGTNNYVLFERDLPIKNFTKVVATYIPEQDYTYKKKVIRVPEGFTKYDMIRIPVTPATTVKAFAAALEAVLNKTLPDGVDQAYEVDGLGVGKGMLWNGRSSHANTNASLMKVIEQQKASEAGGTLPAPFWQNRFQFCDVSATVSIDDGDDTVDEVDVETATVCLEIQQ
Description: Leishmania donovani Ubiquitin Activating Enzyme (LdE1). The format is functional. The note with it: 30 µM.

The target of test [3] is AMP-activated protein kinase, AMPK (Homo sapiens) (UniProt P54646+O43741+P54619+Q9UGJ0+Q9Y478+Q13131+Q9UGI9). Description: AMP-dependent Kinase enzyme assay. An in vitro enzyme assay that detects ADP turnover that is directly proportional to AMPK activity. This uses naive AMPK that is activated during the assay with MK-8722. The format is functional. The settings on record: 30 µM.

Test [4] has as its target Sialic acid-binding Ig-like lectin 9 (Homo sapiens) (UniProt Q9Y336). Description: Hs-Siglec9 ALPHAscreen SOP 20170721. The note with it: 10 µM. In general terms: In Alpha technology, singlet oxygen from a donor bead excites a nearby acceptor bead.
The next test concerns Trypanosoma cruzi. Description: Trypanosoma cruzi phosphomannomutase and mannose-1-phosphate guanylyltransferase assay. The test is classed as functional. The note with it: 10 µM.
For test [5], the target named is T2, Arginase-2, mitochondrial (Homo sapiens) (UniProt P78540).
T2 sequence (whole entry): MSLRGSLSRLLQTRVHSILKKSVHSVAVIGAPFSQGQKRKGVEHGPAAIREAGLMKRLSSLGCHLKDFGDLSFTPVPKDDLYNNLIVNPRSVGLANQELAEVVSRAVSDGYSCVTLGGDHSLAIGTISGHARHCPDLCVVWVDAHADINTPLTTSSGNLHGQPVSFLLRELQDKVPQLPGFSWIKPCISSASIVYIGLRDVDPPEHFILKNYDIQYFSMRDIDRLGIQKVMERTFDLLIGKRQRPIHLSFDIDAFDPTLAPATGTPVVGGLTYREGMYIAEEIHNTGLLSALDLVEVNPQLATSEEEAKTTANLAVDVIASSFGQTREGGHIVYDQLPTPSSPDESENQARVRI
Description: in vitro enzyme assay to detect the production of urea directly proportional to the activity of Arginase II. Also: in the data most compounds retested in dose-response had high values. The test is classed as functional. The settings on record: 33.3 µM.

Test [6] has as its target T3, Proteasome subunit beta (Trypanosoma cruzi) (UniProt O96673).
T3 sequence (whole entry): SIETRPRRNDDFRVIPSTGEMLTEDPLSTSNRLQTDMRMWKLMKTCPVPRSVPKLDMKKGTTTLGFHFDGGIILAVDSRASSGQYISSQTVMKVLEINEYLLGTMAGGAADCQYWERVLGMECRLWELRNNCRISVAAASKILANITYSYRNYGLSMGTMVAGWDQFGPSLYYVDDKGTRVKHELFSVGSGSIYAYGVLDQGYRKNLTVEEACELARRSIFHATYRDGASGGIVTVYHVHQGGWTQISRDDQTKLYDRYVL
Description: Trypanosoma cruzi proteasome chymotrypsin-like activity (TcProtChymo) assay. Also: in the data most compounds retested in dose-response had high values. The test is classed as functional. The settings on record: 9.37 µM.

For the next test, the species on record is Homo sapiens. Put plainly: To identify inhibition of the IFN signalling (Jak-Stat) pathway via expression of an eGFP reporter gene under the control of an IFN-stimulated response element (ISRE) containing MxA promoter. The test is classed as functional. The note with it: 30 µM. For orientation: Reporter assays use an easily measured gene product as a stand-in for the process of interest.

Test [7] has as its target T4, Tyrosyl-tRNA synthetase, putative (Trypanosoma cruzi (strain CL Brener)) (UniProt Q4DSP6).
T4 sequence (whole entry): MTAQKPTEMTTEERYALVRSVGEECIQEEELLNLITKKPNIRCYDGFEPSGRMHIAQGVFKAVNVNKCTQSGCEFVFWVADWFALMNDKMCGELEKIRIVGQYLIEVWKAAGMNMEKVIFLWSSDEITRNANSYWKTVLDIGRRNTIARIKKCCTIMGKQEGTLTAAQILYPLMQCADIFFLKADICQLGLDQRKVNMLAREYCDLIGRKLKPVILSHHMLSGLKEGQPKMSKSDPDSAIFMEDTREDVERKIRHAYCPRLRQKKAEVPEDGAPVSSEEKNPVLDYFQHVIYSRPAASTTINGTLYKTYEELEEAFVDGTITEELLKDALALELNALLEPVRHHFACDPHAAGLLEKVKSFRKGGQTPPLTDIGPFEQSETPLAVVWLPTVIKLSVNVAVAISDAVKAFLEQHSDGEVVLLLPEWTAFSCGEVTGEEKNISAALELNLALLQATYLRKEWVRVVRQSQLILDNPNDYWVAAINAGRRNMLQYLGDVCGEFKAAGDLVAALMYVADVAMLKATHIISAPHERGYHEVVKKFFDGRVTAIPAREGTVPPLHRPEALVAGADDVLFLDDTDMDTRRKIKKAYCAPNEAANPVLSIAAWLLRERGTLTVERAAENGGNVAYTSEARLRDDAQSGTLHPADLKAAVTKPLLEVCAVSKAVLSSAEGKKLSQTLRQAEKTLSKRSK
Put plainly: Trypanosoma cruzi tyrosyl tRNA synthetase (TcYRS) _High Tyrosine SOP. Also: in the data most compounds retested in dose-response had high values. The format is functional. The settings on record: 30 µM.

The target of test [8] is T4, Tyrosyl-tRNA synthetase, putative (Trypanosoma cruzi (strain CL Brener)). Description: Trypanosoma cruzi tyrosyl tRNA synthetase (TcYRS) SOP. The test is classed as functional. The note with it: 30 µM.
Test [9] deals with Chromo domain-containing protein 1 (Saccharomyces cerevisiae (strain ATCC 204508 / S288c) (Baker's yeast)) (UniProt P32657). Description: ScCHD-1 Enzyme Inhibition Assay. Also: in the data most compounds retested in dose-response had high values. The settings on record: 30 µM. The format is functional.

For some of these results: Measured potencies and affinities stand elsewhere.

Chain of Sialic acid-binding Ig-like lectin 9 (Homo sapiens) (Q9Y336 whole entry): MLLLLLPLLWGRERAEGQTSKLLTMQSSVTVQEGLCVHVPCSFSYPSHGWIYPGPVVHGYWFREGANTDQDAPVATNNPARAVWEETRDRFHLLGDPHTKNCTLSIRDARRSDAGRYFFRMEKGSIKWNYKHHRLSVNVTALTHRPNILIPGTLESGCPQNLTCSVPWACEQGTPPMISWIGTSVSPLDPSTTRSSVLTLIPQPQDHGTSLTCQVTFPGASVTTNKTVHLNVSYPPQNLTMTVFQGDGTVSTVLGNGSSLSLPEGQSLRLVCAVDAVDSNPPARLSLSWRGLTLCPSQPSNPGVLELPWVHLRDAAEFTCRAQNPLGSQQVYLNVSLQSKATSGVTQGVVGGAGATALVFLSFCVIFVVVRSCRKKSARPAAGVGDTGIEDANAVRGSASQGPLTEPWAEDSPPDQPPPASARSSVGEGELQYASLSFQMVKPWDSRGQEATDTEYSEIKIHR
Chain of Protein translocase subunit SecA (Escherichia coli (strain K12)) (P10408 whole entry): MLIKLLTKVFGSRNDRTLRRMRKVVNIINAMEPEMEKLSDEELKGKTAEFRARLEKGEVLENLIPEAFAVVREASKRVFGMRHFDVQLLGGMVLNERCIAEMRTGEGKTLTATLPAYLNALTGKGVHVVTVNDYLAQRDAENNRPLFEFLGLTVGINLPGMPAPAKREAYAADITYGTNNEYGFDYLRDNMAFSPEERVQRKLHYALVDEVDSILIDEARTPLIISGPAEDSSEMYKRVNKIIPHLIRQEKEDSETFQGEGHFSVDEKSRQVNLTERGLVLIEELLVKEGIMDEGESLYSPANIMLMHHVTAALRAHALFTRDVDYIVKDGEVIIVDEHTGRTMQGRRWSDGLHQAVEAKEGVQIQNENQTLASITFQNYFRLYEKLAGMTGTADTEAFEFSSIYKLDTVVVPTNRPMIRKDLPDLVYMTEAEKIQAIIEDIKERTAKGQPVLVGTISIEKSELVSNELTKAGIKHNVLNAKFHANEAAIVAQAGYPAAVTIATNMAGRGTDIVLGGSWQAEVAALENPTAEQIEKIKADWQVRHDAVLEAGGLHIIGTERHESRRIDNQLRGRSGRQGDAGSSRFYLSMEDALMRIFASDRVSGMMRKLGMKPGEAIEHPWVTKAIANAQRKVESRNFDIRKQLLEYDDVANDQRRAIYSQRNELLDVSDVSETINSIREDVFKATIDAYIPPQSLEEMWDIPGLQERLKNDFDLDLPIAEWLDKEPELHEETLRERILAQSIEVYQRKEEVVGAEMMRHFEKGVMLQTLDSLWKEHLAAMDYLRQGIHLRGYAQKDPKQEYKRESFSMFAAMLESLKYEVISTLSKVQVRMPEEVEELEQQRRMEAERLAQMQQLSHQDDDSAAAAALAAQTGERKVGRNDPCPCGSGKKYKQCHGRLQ
Chain of Chromo domain-containing protein 1 (Saccharomyces cerevisiae (strain ATCC 204508 / S288c) (Baker's yeast)) (P32657 whole entry, the tested form may be a part): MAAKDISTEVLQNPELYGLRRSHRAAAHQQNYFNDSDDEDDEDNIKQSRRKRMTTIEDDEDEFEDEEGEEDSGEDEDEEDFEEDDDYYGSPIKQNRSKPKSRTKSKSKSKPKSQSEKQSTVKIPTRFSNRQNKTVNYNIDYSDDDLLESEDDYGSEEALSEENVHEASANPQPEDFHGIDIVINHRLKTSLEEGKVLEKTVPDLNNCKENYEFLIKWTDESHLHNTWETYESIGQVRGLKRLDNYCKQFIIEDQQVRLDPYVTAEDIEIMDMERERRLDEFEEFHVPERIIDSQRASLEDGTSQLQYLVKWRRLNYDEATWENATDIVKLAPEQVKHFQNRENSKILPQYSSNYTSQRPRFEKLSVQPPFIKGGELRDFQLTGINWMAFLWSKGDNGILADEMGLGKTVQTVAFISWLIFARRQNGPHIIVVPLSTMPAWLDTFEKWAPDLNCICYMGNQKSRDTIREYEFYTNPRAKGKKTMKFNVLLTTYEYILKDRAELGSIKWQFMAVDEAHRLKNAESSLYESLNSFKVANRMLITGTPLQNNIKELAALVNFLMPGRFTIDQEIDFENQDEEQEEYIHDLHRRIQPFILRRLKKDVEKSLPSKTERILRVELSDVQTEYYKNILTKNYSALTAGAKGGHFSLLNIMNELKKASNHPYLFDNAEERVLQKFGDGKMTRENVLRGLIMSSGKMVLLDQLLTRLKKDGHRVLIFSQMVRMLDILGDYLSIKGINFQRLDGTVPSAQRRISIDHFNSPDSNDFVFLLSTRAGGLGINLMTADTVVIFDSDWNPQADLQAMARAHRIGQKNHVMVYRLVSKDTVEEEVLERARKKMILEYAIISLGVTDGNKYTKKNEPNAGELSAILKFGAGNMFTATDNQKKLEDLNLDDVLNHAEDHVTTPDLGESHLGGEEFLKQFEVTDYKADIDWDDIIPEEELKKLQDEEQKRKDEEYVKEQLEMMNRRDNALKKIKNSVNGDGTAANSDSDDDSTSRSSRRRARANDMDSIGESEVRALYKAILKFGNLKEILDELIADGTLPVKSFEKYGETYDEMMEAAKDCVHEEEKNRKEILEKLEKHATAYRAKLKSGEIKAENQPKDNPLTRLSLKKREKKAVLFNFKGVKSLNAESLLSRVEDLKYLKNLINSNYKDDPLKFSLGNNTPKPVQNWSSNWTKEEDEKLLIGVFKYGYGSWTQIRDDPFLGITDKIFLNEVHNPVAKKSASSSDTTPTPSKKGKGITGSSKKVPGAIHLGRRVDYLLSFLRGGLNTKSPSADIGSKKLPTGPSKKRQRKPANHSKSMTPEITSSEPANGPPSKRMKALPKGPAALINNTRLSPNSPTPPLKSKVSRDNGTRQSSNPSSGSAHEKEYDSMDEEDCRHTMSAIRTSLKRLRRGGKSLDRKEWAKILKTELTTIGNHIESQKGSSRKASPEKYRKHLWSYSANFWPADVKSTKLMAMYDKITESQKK

On to `CCNC(=O)c1ccc(N2CCCC(c3nccn3C(C)C)C2)nc1` (stereo unspecified), for which the Percent Effect was -2.94% in test [1]; 8% in test [2]; -3.44% in [3]; 14.3% in [4]; 5.16% with Trypanosoma cruzi; 20.3% in [5]. For the same compound, the Percent Effect in [6] was 11.2%; in the test listed under Homo sapiens, 6.3%; in test [7], 3.83%; in test [8], 11.1%; in test [9], -4.72%.
`Cc1nc(N2CCN(C(=O)C(C)(C)C)CC2)cc(-n2cnc(C)c2C)n1`: the Percent Effect in [1] was -3.24%; in test [2], 10.4%; in test [3], 2.15%; in [4], 6.33%; with Trypanosoma cruzi, 6.2%; in [5], -44.1%. In addition, the Percent Effect was 22.3% in test [6]; 4.66% in the test listed under Homo sapiens; 3.23% in [7]; 8.64% in test [8]; -4.66% in test [9].
As to `COc1ccc(C(C)N2CCN(Cc3nccn3C)CC2)cc1Cl` (stereo unspecified), the Percent Effect is -3.06% in test [1]; 2.6% in [2]; -0.681% in test [3]; 9.44% in test [4]; -1.87% with Trypanosoma cruzi; 0.712% in test [5]. Further, the Percent Effect was 11.3% in test [6]; 9.04% in the test filed under Homo sapiens; 2.91% in test [7]; 0% in [8]; -0.322% in [9].
Regarding `Cc1c[nH]c(CN(C)C(=O)C2CC(=O)N(Cc3ccncc3)C2)n1` (stereo unspecified), the Percent Effect in test [1] is -3.45%; in test [2], 5.41%; in test [3], -2.63%; in test [4], -5.87%; in the test on Trypanosoma cruzi it was -5.77%; in test [5] it was -1.24%. For the same compound, the Percent Effect in [6] was 8.33%; in the test filed under Homo sapiens, 0.971%; in [7] it was -1.07%; in test [8] it was 1.24%; in [9], -4.02%.
Consider `Cc1csc(N2CCN(CC(=O)Nc3c(C)n[nH]c3C)CC2C)n1` (stereo unspecified), for which the Percent Effect is -1.64% in test [1]; 21.6% in test [2]; -4.71% in test [3]; -7.72% in test [4]; -2.88% in the test on Trypanosoma cruzi; -3.51% in [5]. Moreover, the Percent Effect in test [6] is 15.4%; in the test filed under Homo sapiens, 5.89%; in [7], 3.96%; in test [8] it was 13.4%; in test [9], -4.83%.
With `N#CCCN(CCC#N)C(=O)CN1CCCC1Cc1cccc(F)c1` (stereo unspecified), the Percent Effect in [1] was -3.46%; in test [2] it was 0%; in test [3], -6.01%; in test [4] it was -7.53%; in the test with Trypanosoma cruzi, 3.32%; in test [5] it was 1.25%. Also, the Percent Effect was 24.6% in test [6]; -17.1% in the test listed under Homo sapiens; 7.92% in [7]; 8.54% in [8]; 0.083% in test [9].
In the case of `Cc1nc(C(C)(C)NC(=O)Nc2cccc(C#N)c2)no1`, the Percent Effect in test [1] was -4.07%; in test [2], 5.48%; in test [3], 3.16%; in [4], 8.84%; in the test with Trypanosoma cruzi it was 8.81%; in test [5] it was -0.455%. Besides, the Percent Effect was 15.1% in [6]; 3.14% in the test listed under Homo sapiens; 5.38% in [7]; 15% in test [8]; -4.58% in test [9].
For the compound `CC(C)NC(=O)N1CC[C@@H]2CN(Cc3ccccc3)S(=O)(=O)[C@@H]2CC1`, the Percent Effect was -7.87% in test [1]; -13.5% in test [2]; 131% in test [3]; -3.29% in [4]; -6.16% with Trypanosoma cruzi; 0.319% in test [5]. Moreover, the Percent Effect is 6.09% in test [6]; 29.7% in the test listed under Homo sapiens; -5.41% in test [7]; -5.13% in test [8]; -1.09% in test [9].
With `Cc1nn(C)c(C)c1NC(=O)CN1CCc2c(nc(C3CC3)n2C)C1`, the Percent Effect was 0.84% in [1]; -5.41% in test [2]; 0.981% in test [3]; 13.1% in test [4]; 6.76% with Trypanosoma cruzi; -5.71% in test [5]. The Percent Effect is 4.14% in [6]; 1.97% in the test listed under Homo sapiens; -0.529% in [7]; 7.32% in test [8]; -8.76% in test [9].
On to `O=C(CCc1cscn1)N1CCCC(n2ccnc2)C1` (stereo unspecified), for which the Percent Effect in [1] is -6.32%; in [2] it was 1.27%; in test [3], 6.89%; in [4], -0.321%; in the test on Trypanosoma cruzi, -2.36%; in [5], 0.645%. Also, the Percent Effect in [6] is 0.343%; in the test filed under Homo sapiens it was -13.2%; in [7], 8.33%; in [8], 5.06%; in test [9], -12.3%.
In the case of `CN(CC1CC1)C(=O)CN(Cc1cccc(O)c1)C1CCC(O)CC1` (stereo unspecified), the Percent Effect is -0.997% in test [1]; -2.7% in test [2]; -5.33% in test [3]; 8.92% in test [4]; 1.07% with Trypanosoma cruzi; 24.6% in [5]. In addition, the Percent Effect in test [6] turned out to be 11.1%; in the test listed under Homo sapiens, 12%; in test [7] it was 0%; in test [8] it was 1.24%; in test [9], 0.446%.
